Bioassay records (PubChem)
Tb PYK inh – blocks Trypanosoma brucei pyruvate kinase; Q57TT1; TbPYK enzyme, Kinase-Glo Plus ATP luminescence, 45 min; Potency, µM (top dose mostly 76.8 µM), for inactives: at the highest dose activity, negative = inhibition, most hits filed as inhibitors; 410,000 compounds, 0.12% hits; AID 624173; note: nearly all actives have a fitted effect of over 50% in size
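T. brucei PYK with substrate was exposed to pin-transferred compounds across a concentration series, then started with 130 uM ADP (final). After 45 min at room temperature, Kinase-Glo Plus luminescence was read, normalized and curve-fitted.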
Sm TGR inh – inhibitors of Schistosoma mansoni thioredoxin glutathione reductase | purified TGR, DTNB reduction, TNB absorbance 405 nm | Q962Y6 | Potency, µM (top dose mostly 114 µM), inactives show at the highest dose activity change, negative = inhibition, actives largely listed as inhibitors | 360,000 compounds, 3% hits; note: nearly all actives have a fitted effect of over 60% in size
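First, TGR (20 nM dispensed) and NADPH were mixed with compound. Second, a 15 min room-temperature incubation followed. Third, further NADPH and then DTNB were added to start the reaction. Finally, TNB absorbance was monitored kinetically.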
LmPK inhibitor – LmPK (Leishmania mexicana) enzyme inhibition; AID 1721; 290,000 compounds, 0.37% hits; Potency, µM (titrated, usually from 57.5 µM), for the others: at the highest dose activity change, negative = inhibition, actives largely listed as inhibitors; purified LmPK, Kinase-Glo ATP luminescence, 1 h; Q27686
Target sequence (Q27686 whole entry, looked up): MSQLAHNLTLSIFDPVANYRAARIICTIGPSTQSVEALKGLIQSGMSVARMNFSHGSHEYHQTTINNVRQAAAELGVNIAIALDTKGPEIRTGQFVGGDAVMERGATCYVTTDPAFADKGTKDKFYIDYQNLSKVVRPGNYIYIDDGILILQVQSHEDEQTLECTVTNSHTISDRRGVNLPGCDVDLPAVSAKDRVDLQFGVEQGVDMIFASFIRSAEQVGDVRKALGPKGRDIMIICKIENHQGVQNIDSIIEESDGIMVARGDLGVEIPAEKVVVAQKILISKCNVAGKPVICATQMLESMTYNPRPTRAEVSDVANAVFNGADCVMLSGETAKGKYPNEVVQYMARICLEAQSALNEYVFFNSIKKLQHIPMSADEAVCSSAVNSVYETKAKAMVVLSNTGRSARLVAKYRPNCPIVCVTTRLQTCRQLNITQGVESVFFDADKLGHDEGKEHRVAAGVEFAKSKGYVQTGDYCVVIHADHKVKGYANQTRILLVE
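Pyruvate kinase activity monitored as ATP production (luciferase luminescence). Conditions: 0.1 nM enzyme, 0.5 mM PEP, 0.1 mM ADP, 1 h, RT; normalized against uninhibited and no-enzyme wells.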
RE007 growth inh – less growth of the S. pombe RE007 Vpr strain; 360,000 compounds, 0.21% hits; Potency, µM (highest dose often 92.2 µM), without a hit: at the highest dose activity change, negative = less growth, actives largely listed as inhibitors; S. pombe RE007 Vpr strain, BacTiter-Glo ATP luminescence, 24 h; active = well fitted falling curve with a large enough effect; inconclusive = small, poorly fitted or top-dose-only effect; inactive = no such curve, though single readings can be large or run the other way; note: nearly all actives have a fitted effect of over 50% in size
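Fission yeast strain RE007, carrying one chromosomally integrated HIV-1 vpr copy, was seeded at OD 0.01 in PMG+AL medium with 23 nL pinned compound. After 24 h at 30 °C and 99% humidity, viability was read by BacTiter-Glo luminescence.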
An asterisk follows results filed as active; u = inconclusive; x = no result shown; [ ] = remark or other dose. A selection: hits, their analogues and other compounds. The true share with any hit is near 3%. Unless noted, calls come from the whole dose curve; as a rule, active = well fitted curve in the direction sought with a large enough effect; inconclusive = small, poorly fitted or top-dose-only effect, or another doubt; inactive = no such curve, though single readings can be large; an effect the other way counts as inactive or inconclusive. % is set by controls: 0 for no effect and ±100 for the full control effect; potency is the fitted concentration of half-maximal effect.

SMILES	Tb PYK inh	Sm TGR inh	LmPK inhibitor	RE007 growth inh
Cc1ccc(C2CC(c3cccs3)=NN2C(=O)CCl)cc1 (configuration not stated)	-7%	2.5µM*	0%	14%
Cc1ccc(/C=C2/C(=O)NC(=O)N(C)C2=O)cc1	-26%	1%	7%	-9%
COc1ccc(N(Cc2cc(=O)[nH]c3ccccc23)C(=O)CCl)cc1	3%	7.9µM*	4%	5%
CC(=O)Nc1c(C)nn(-c2ccc([N+](=O)[O-])cc2)c1C	4%	-33%	-3%	5%
Cc1cc(C)c(S(=O)(=O)N2CCN(Cc3ccc4c(c3)OCO4)CC2)cc1C	-3%	1%	x	x
CCN(CC)c1ccc(/C=N/Nc2ccccc2)c(O)c1	2%	10µM*	-1%	-8%
COc1ccc(Cn2c(=O)n(Cc3ccco3)c(=O)c3oc4ccccc4c32)cc1	-2%	-7%	x	x
COc1ccc(C2=C/C(=C\c3ccc(OC(C)=O)cc3)C(=O)O2)cc1	-7%	50µM*	5%	-29%
CCOc1ccc(Cl)cc1C(c1c(C)[nH][nH]c1=O)c1c(C)[nH][nH]c1=O	0%	u	4%	18%
CC1=C(CC(=O)O)c2cc(F)ccc2/C1=C\c1ccc(S(C)(=O)=O)cc1	2%	x	x	x
COc1cccc(-c2cc(C(F)(F)F)nc(NCc3ccc(F)cc3)n2)c1	0%	-2%	x	x
Cn1c(C(=O)N2CCOCC2)cc2c(=O)n3ccccc3nc21	-3%	-25%	-12%	8%
CCCC(=O)N1CCCC(c2cc(C(=O)NCc3cccnc3)no2)C1 (configuration not stated)	4%	x	x	-5%
COc1cc(C(C)=O)ccc1OCCCN1CCC(c2noc3cc(F)ccc23)CC1	-7%	x	x	x
COCCN(C)Cc1cn(-c2ccc(F)cc2F)nc1-c1ccccc1C	-3%	5µM*	0%	-7%
CN(C)c1ccc(NC(=S)c2ccccn2)cc1	u	-16%	4.5µM*	u
Clc1ccc(C(Cl)(Cl)Cl)c(Cl)c1	2%	2.8µM*	x	5%
CCOc1ccc(N2Cc3ccccc3C2)cc1	-2%	56µM*	-23%	5%
O=C(CSc1nnc(-c2ccc(S(=O)(=O)N3CCCC3)cc2)o1)NCc1ccco1	-3%	45µM*	0%	-2%
COCCCNC(=S)Nc1ccc(C)cc1[N+](=O)[O-]	3%	45µM*	-3%	6%
CC[n+]1ccccc1/C=C/c1ccc(N(C)C)cc1	2%	2%	3%	-23%
N#Cc1c(NC(NC(=O)c2ccco2)C(=O)c2ccccc2)sc2c1CCCC2 (configuration not stated)	u	15%	-8%	4%
C[C@H](NC(=O)[C@@H]1CCC(=O)N1Cc1ccco1)c1ccccc1	1%	50µM*	2%	21%
CCCN(CCC)CCCNC(=S)Nc1ccc2nc(N3CCN(C)CC3)cc(C)c2c1	1%	-34%	0%	-2%
Cc1occc1C(=O)N/N=C/c1ccc(-c2ccccc2)cc1	u	0%	-14%	u
SMILES	Tb PYK inh	Sm TGR inh	LmPK inhibitor	RE007 growth inh
C#CCOc1ccc(C2C3=C(CCCC3=O)N(CC(=O)O)C3=C2C(=O)CCC3)cc1Br	-5%	40µM*	1%	1%
CS(=O)(=O)c1ccc2nc(NC(=O)c3cccs3)sc2c1	-26%	0%	16µM*	u
Cc1ccc(C2=Nc3ccccc3NC(C)(c3ccc(C)o3)C2)o1 (configuration not stated)	-5%	35µM*	-4%	-16%
O=S(=O)(c1ccccc1F)N1CCN(Cc2cc3c(cc2O)OCO3)CC1	-2%	0.71µM*	x	-22%
CCOc1ccc(C(c2c(O)nc(SC)n(C)c2=O)c2c(O)nc(SC)n(C)c2=O)cc1	u	16µM*	5%	4%
COc1ccc2nc(NC(=S)NC(=O)c3ccco3)sc2c1	1%	-15%	-3%	6%
Cc1nc2ccn(Cc3ccco3)c(=O)c2cc1C(=O)NCc1ccccc1	0%	-10%	x	x
Cc1c(NC(=O)c2c(N)sc3c2CCCC3)c(=O)n(-c2ccccc2)n1C	u	22µM*	-6%	0%
O=[N+]([O-])/C(C(Cl)=C(Cl)Cl)=C(\Nc1ccc(F)cc1)n1cncn1	x	8.9µM*	0%	x
COc1cccc(CN2CCC(n3nccc3NC(=O)CCCc3ccccc3)CC2)c1O	-10%	8.9µM*	-7%	-2%
Cc1ccc(C(=O)c2coc3cc([N+](=O)[O-])c(O)c([N+](=O)[O-])c23)cc1	-30%	50µM*	-1%	1%
COc1cccc(Oc2nnnn2-c2ccccc2)c1	x	0%	1%	-17%[3.69 µM]
O=C1[C@@H]2Cc3c([nH]c4ccccc34)[C@@H](c3ccccc3)N2C(=O)[C@@H]2Cc3c([nH]c4ccccc34)[C@@H](c3ccccc3)N12	x	-10%	5%	x
CC(=O)c1ccc(S(=O)(=O)N2CCN(C(C)=O)CC2)cc1	2%	-1%	6%	-11%
O=C(CNC(=O)c1ccc(Cl)cc1)OCc1cc(=O)n2ccsc2n1	-5%	35µM*	x	x
COc1ccccc1CCNC(=O)C(=O)NCC(c1ccco1)S(=O)(=O)c1cccs1 (configuration not stated)	4%	18µM*	x	x
CCOC(=O)c1ccc(S(=O)(=O)N2CCN(C3CCCC3)CC2)cc1	-16%	13µM*	-4%	-4%
CCOC(=O)c1c(C)n(-c2ccccc2)c2ccc(OC(=O)COc3ccc(Cl)cc3)cc12	5%	7%	x	x
CCN1C(=O)CC(C(=O)Nc2ccc(OC)cc2)SC1=Nc1ccc(C)c(C)c1 (configuration not stated)	-1%	-2%	x	x
N#C/C(=C\c1cccn1S(=O)(=O)c1ccccc1)S(=O)(=O)c1ccc(F)cc1	-3%	x	x	6%
Cc1ccc(NC(=O)Cn2nnc(C(=O)NCCc3ccccc3)c2N)cc1	0%	-9%	x	x
c1ccc(CSc2nnc(NC3CCCCC3)s2)cc1	-2%	x	x	-9%
O=C(Cc1cccnc1)N[C@@H]1CC[C@H](CCn2cc(Cc3ccccc3)nn2)O[C@@H]1CO	x	x	x	14%
CCC(C(=O)Nc1cc(-c2nc3cccnc3s2)ccc1C)c1ccccc1 (configuration not stated)	-8%	-9%	x	x
COc1ccc(C2=NO[C@@](CC(=O)O)(C(=O)Nc3ccc4c(c3)OCCO4)C2)cc1	-5%	22µM*	0%	-9%
SMILES	Tb PYK inh	Sm TGR inh	LmPK inhibitor	RE007 growth inh
Cc1ccc(-c2noc(C3CCCN(C(=O)c4ccccc4Br)C3)n2)o1 (configuration not stated)	-20%	u	2%	3%
NC(=O)C1CCN(C2=C(Cl)C(=O)c3ccccc3C2=O)CC1	0%	0.45µM*	-28%	-22%
C[C@H]1CN([C@@H](C)CO)C(=O)c2cc(NC(=O)C3CCCCC3)ccc2O[C@H]1CN(C)S(=O)(=O)c1ccccc1	-1%	x	x	-8%
COn1c(SCc2cccnc2)nc2ccccc2c1=O	3%	-27%	-4%	-4%
COc1ccc(C2/C=C\CN(S(=O)(=O)c3ccc(C)cc3)[C@H](Cc3ccccc3)C(=O)N2Cc2ccc(F)cc2)cc1 (some centres not stated)	2%	28µM*	3%	1%
CCn1cnc2cc(NCc3ccc(N(C)C)cc3)ccc21	-12%	8.9µM*	-2%	-2%
